The AC50 is the concentration giving half of the maximal activity seen.

Results filed as inconclusive are left out. Active and inactive are the calls of the source. How the source made its calls, unless noted: active means hit-call score of the fitted dose curve at least 0.9, where 1 is the maximum; inactive means score below 0.9.

Experiment [1] addresses human CYP2D6, CYP2D6 (gene 1565) (UniProt P10635). Kind of experiment: NVS_ADME_hCYP2D6: NovaScreen (NVS) CYP450-related Enzyme Activity (ADME) Assay for human CYP2D6 (AID 2283107; active means hit-call score of the fitted dose curve at least 0.9, where 1 is the maximum). The essentials:
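Insect-cell recombinant enzyme + fluorogenic substrate, cell-free; 1 h incubation; fluorescence intensity readout. Acetonitrile = neg. ctrl/baseline. Single-point 10 uM, duplicate; follow-up concentration series.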

Read-out in experiment [2]: E-selectin (Homo sapiens) (UniProt P16581)
The experiment can be described thus: BSK_SAg_Eselectin: BioMAP Diversity Plus: SAg Assay for Eselectin Biomarker Activity (AID 2283091). Conditions: primary human HUVEC with PBMC; actives raise or lower the signal. The essentials: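 Co-culture: HUVEC + PBMC. Dose compound; 24 h. ELISA for E-selectin. Bidirectional fit vs DMSO.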

The nature of experiment [3]: BSK_SAg_PBMCCytotoxicity: PBMC Cytotoxicity Assessment in the BioMAP Diversity Plus: SAg Assay (AID 2283093).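 Further: PBMC viability measured as Alamar Blue reduction fluorescence at 546/580 nm; fitted both ways against DMSO so a hit may be loss or gain of signal.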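 On AC50: PBMC superantigen activated with SEB plus TSST-1 one hour after compound addition.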 Conditions: primary human HUVEC with PBMC. The essentials: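 HUVEC/PBMC co-culture; PBMC exposed to chemical 1 h before SEB and TSST-1 activation (20 ng/mL each), incubated 90 h, then Alamar Blue 6 h, fluorescence 546/580 nm. Bidirectional fit versus DMSO baseline.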

Read-out in experiment [4]: Interleukin-8 (IL8), CXCL8 (gene 3576)
The experiment can be described thus: BSK_SAg_IL8: BioMAP Diversity Plus: SAg Assay for Interleukin-8 (IL8) Biomarker Activity (AID 2283094). Conditions: primary human HUVEC with PBMC; actives raise or lower the signal. The essentials: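 In this co-culture of human umbilical vein endothelium with peripheral blood mononuclear cells, IL-8 is assayed by ELISA at 24 h. DMSO serves as baseline for bidirectional curve fitting.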

Experiment [5] is described as follows: BSK_SAg_Proliferation: Cell Proliferation Assessment in the BioMAP Diversity Plus: SAg Assay (AID 2283095).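 Further: relative cell number as total protein by SRB absorbance in sub-confluent culture.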 Conditions: primary human HUVEC with PBMC. The essentials:
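Readout is SRB-stained protein (560 nm) in a primary human HUVEC and PBMC co-culture; sub-confluent cultures are read at 96 h. Activity is fitted bidirectionally using DMSO as baseline.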

Experiment [6] in a line: BSK_SAg_SRB: Viability Assessment in the BioMAP Diversity Plus: SAg Assay (AID 2283096).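 Further: cells read one day after compound addition; hits may be either gain or loss of signal compared with DMSO.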 Conditions: primary human HUVEC with PBMC. The essentials: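 Human umbilical vein endothelial cells co-cultured with PBMC, read 24 h after compound dosing. Total protein measured by sulforhodamine B staining (0.1% SRB after 10% TCA fixation, absorbance 560 nm); bidirectional fit versus DMSO baseline.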

Experiment [7] has as its target Cytochrome P450 3A4 (Homo sapiens) (UniProt P08684). The experiment can be described thus: NVS_ADME_hCYP3A4: NovaScreen (NVS) CYP450-related Enzyme Activity (ADME) Assay for human CYP3A4 (AID 2283110; active means hit-call score of the fitted dose curve at least 0.9, where 1 is the maximum). The essentials: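 Cell-free recombinant enzyme expressed in insect cells; fluorescent substrate turnover read after 0.33 h, acetonitrile as negative control. Primary screen in duplicate at 10 uM, actives then tested in concentration series.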

Experiment [8] addresses human Ephrin type-A Receptor 1 (EphA1), EPHA1 (gene 2041) (UniProt P21709). Kind of experiment: NVS_ENZ_hEphA1: NovaScreen (NVS) Enzymatic Assay for human Ephrin type-A Receptor 1 (EphA1) (AID 2283158; active means hit-call score of the fitted dose curve at least 0.9, where 1 is the maximum;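 further: activity is signal loss versus DMSO meaning EphA1 kinase inhibition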). The essentials: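 Chemicals first tested in duplicate at 25 uM against recombinant EphA1 with a fluorescent substrate; those passing threshold went to singleton dose-response topping at 50 uM. Activity read 1 h later as mobility-shift fluorescence, loss of signal relative to DMSO.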

Experiment [9] addresses human Caspase 5 (CASP5), CASP5 (gene 838) (UniProt P51878). The experiment can be described thus: NVS_ENZ_hCASP5: NovaScreen (NVS) Enzymatic Assay for human Caspase 5 (CASP5) (AID 2283137; active means hit-call score of the fitted dose curve at least 0.9, where 1 is the maximum). The essentials:
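Cell-free protease assay with bacterially expressed CASP5 and a fluorescent substrate, measured at 2 h. Values fitted relative to DMSO as baseline, from concentration-response series topping at 50 uM.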

Experiment [10] deals with human Dual Specificity Protein Phosphatase 3 (DUSP3), DUSP3 (gene 1845) (UniProt P51452). Kind of experiment: NVS_ENZ_hDUSP3: NovaScreen (NVS) Enzymatic Assay for human Dual Specificity Protein Phosphatase 3 (DUSP3) (AID 2283152; active means hit-call score of the fitted dose curve at least 0.9, where 1 is the maximum;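 further: phosphatase activity of recombinant human DUSP3 on a fluorogenic substrate without cells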). The essentials:
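Cell-free assay with recombinant human DUSP3 and fluorogenic substrate, read by fluorescence intensity. Primary screen ran duplicate at 25 uM; actives followed up in concentration series; loss of signal versus DMSO scored.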

The target in experiment [11] is human CYP2A6, CYP2A6 (gene 1548) (UniProt P11509). Kind of experiment: NVS_ADME_hCYP2A6: NovaScreen (NVS) CYP450-related Enzyme Activity (ADME) Assay for human CYP2A6 (AID 2283099; active means hit-call score of the fitted dose curve at least 0.9, where 1 is the maximum). The essentials:
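Fluorescent substrate turnover by recombinant CYP2A6 (insect cell source), 0.5 h read. Screen: 10 uM, duplicate; threshold hits (e.g. 30% inhibition) → singleton concentration-response, top 20 uM. Positive and negative controls on every plate.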

Experiment [12] concerns the target human CYP2B6, CYP2B6 (gene 1555) (UniProt P20813). The experiment can be described thus: NVS_ADME_hCYP2B6: NovaScreen (NVS) CYP450-related Enzyme Activity (ADME) Assay for human CYP2B6 (AID 2283101; active means hit-call score of the fitted dose curve at least 0.9, where 1 is the maximum). The essentials: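 Compounds were first screened in duplicate at 10 uM against recombinant enzyme, with the fluorescent product measured after 1 hour. Active compounds were retested over a concentration series. Loss of fluorescence versus acetonitrile control was scored as reduced enzyme activity.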

The target in experiment [13] is human CYP1A2, CYP1A2 (gene 1544) (UniProt P05177). Kind of experiment: NVS_ADME_hCYP1A2: NovaScreen (NVS) CYP450-related Enzyme Activity (ADME) Assay for human CYP1A2 (AID 2283102; active means hit-call score of the fitted dose curve at least 0.9, where 1 is the maximum). The essentials: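 rec. hCYP1A2 (insect cells), cell-free; fluorogenic substrate; 0.5 h; FI read. Baseline = acetonitrile; signal loss = inhibition. 10 uM duplicate primary → conc. series for actives.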

The target of experiment [14] is Cytochrome P450 2C19 (Homo sapiens) (UniProt P33261). Kind of experiment: NVS_ADME_hCYP2C19: NovaScreen (NVS) CYP450-related Enzyme Activity (ADME) Assay for human CYP2C19 (AID 2283113; active means hit-call score of the fitted dose curve at least 0.9, where 1 is the maximum;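 further: potency for inhibition seen as loss of fluorescent signal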). The essentials:
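Fluorescence intensity was measured 1 hour after chemicals were added to insect-cell-derived recombinant CYP2C19 with fluorogenic substrate. Decreased signal versus acetonitrile control was taken as reduced enzyme activity; initial testing used 10 uM in duplicate.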

The target of experiment [15] is human CYP19A1, CYP19A1 (gene 1588) (UniProt P11511). Kind of experiment: NVS_ADME_hCYP19A1: NovaScreen (NVS) CYP450-related Enzyme Activity (ADME) Assay for human CYP19A1 (AID 2283098; active means hit-call score of the fitted dose curve at least 0.9, where 1 is the maximum). The essentials:
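Recombinant enzyme in a cell-free format, read 0.5 h after dosing by fluorescence from a fluorogenic substrate. Loss of signal was fitted against acetonitrile as baseline. Primary screen in duplicate at 10 uM, actives then tested in concentration series.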

For experiment [16], the target named is human Esterase Plasma (ES), BCHE (gene 590) (UniProt P06276). The experiment can be described thus: NVS_ENZ_hES: NovaScreen (NVS) Enzymatic Assay for human Esterase Plasma (ES) (AID 2283157; active means hit-call score of the fitted dose curve at least 0.9, where 1 is the maximum). The essentials:
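Esterase from human plasma, cell-free, colorimetric absorbance read 0.25 h after dosing. Screened at 25 uM in duplicate, with threshold-passing chemicals run in concentration-response up to 50 uM; loss of signal fitted versus DMSO.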

Sequence of human Dual Specificity Protein Phosphatase 3 (DUSP3), DUSP3 (gene 1845) (P51452 whole entry, looked up): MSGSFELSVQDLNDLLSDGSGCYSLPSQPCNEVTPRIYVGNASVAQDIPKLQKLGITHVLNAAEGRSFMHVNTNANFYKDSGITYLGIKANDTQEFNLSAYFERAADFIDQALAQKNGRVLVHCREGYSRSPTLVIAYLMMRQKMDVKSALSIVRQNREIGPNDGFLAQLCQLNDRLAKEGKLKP
Sequence of human Ephrin type-A Receptor 1 (EphA1), EPHA1 (gene 2041) (P21709 whole entry, looked up): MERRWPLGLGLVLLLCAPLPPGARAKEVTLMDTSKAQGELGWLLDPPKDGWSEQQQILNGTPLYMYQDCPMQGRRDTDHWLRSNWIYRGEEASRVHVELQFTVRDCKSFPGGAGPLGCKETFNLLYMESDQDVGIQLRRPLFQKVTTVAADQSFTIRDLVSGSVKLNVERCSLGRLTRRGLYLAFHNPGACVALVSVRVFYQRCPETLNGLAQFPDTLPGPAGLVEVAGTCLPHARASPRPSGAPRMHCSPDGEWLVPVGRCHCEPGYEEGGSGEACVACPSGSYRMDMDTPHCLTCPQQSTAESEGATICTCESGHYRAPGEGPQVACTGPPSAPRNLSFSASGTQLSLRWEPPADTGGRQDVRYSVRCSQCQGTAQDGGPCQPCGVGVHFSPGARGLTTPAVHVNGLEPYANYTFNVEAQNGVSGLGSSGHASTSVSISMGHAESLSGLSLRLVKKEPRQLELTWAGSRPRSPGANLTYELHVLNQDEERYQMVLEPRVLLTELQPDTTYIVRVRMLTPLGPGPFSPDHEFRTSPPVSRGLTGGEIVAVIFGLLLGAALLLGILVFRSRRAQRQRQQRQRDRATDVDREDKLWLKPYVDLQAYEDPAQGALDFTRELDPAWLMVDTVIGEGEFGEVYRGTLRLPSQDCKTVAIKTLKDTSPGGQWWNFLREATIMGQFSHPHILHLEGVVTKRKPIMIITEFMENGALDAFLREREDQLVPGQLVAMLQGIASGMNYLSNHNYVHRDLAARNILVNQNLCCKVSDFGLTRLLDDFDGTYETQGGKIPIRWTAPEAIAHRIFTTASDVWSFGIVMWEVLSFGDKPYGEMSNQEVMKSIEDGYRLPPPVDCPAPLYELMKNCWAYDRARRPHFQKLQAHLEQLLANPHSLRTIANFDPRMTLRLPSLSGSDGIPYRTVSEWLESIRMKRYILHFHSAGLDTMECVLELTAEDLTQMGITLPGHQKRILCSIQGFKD
Sequence of E-selectin (Homo sapiens) (P16581 whole entry, looked up): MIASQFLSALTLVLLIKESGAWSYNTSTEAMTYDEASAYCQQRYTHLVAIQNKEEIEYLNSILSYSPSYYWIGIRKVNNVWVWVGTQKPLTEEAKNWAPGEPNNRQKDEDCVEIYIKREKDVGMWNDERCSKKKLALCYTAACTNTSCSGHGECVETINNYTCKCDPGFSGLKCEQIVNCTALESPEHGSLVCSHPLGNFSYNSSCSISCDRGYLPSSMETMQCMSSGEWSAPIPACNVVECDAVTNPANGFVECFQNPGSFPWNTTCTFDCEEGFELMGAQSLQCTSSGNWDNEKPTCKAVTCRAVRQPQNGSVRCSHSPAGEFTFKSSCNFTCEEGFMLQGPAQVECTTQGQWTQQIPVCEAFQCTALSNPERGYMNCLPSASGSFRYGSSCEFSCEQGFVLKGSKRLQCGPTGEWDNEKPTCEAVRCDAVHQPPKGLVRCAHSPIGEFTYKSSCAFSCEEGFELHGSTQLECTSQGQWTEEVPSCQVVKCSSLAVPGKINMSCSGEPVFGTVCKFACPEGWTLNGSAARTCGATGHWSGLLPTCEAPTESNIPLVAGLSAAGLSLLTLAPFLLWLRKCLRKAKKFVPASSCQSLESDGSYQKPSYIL
Sequence of human Caspase 5 (CASP5), CASP5 (gene 838) (P51878 whole entry, looked up): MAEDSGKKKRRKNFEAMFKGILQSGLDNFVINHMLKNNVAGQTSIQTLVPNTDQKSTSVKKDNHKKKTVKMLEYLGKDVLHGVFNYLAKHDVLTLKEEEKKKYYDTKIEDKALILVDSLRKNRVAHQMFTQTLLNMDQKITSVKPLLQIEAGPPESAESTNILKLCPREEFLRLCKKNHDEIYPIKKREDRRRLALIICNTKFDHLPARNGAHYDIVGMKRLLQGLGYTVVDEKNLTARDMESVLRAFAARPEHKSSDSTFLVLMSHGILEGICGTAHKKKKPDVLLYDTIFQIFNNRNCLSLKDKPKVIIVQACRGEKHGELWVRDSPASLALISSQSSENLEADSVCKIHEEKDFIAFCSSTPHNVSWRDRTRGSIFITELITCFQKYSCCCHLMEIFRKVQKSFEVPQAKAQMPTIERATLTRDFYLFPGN
Sequence of Cytochrome P450 3A4 (Homo sapiens) (P08684 whole entry, looked up): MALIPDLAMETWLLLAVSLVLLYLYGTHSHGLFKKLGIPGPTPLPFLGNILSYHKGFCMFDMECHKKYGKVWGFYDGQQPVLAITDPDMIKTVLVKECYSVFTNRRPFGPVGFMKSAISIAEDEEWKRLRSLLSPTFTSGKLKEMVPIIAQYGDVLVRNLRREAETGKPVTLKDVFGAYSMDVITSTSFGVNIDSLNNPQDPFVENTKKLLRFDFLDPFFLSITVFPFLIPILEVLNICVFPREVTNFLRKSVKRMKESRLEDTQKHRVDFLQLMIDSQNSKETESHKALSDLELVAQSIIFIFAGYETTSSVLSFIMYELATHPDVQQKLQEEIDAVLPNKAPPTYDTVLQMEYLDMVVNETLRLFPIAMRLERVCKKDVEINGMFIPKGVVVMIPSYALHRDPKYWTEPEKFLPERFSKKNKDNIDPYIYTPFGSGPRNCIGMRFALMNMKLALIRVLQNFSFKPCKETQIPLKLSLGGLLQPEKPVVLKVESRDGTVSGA
Sequence of human Esterase Plasma (ES), BCHE (gene 590) (P06276 whole entry, looked up): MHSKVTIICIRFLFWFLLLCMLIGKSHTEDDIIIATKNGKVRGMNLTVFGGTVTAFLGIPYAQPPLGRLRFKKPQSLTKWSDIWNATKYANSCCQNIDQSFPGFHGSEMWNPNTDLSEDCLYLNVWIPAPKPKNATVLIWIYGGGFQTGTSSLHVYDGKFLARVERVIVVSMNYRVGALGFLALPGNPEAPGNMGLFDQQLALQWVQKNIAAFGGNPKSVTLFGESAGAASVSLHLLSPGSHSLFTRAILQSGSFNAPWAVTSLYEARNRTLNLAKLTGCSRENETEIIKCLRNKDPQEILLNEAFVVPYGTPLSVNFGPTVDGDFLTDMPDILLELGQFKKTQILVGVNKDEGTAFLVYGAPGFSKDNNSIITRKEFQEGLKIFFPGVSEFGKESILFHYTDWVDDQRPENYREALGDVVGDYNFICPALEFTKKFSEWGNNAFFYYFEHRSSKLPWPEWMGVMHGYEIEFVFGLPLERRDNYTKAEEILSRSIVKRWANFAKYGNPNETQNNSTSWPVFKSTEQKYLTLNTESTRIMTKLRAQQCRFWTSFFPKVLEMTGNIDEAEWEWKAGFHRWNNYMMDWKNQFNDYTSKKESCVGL
Sequence of human CYP19A1, CYP19A1 (gene 1588) (P11511 whole entry, looked up): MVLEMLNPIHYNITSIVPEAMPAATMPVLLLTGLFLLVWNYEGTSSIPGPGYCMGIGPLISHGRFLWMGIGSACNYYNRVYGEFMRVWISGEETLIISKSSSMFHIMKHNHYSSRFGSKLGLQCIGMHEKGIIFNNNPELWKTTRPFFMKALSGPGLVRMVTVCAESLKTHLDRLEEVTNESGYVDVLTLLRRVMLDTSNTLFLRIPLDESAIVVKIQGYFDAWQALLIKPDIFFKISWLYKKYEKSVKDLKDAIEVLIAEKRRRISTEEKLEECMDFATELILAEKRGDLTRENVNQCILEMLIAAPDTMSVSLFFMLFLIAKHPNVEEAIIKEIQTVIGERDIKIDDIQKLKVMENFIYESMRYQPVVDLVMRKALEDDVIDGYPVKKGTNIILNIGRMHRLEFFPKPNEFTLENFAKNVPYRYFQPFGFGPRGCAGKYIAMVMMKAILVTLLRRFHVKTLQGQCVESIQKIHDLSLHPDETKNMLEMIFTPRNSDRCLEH
Sequence of human CYP2B6, CYP2B6 (gene 1555) (P20813 whole entry, looked up): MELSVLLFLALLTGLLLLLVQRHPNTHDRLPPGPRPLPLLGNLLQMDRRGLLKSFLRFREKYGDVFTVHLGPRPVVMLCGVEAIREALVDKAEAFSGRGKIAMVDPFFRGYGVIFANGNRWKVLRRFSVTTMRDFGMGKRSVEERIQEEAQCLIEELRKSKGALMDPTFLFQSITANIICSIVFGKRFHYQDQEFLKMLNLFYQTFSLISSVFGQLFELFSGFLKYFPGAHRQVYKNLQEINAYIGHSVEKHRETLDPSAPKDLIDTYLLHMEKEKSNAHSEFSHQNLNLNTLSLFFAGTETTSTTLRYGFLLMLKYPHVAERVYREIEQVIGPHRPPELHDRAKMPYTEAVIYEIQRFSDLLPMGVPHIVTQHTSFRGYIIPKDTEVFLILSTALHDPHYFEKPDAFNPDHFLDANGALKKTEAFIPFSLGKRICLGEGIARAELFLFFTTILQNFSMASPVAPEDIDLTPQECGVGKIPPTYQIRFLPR
Sequence of human CYP2A6, CYP2A6 (gene 1548) (P11509 whole entry, looked up): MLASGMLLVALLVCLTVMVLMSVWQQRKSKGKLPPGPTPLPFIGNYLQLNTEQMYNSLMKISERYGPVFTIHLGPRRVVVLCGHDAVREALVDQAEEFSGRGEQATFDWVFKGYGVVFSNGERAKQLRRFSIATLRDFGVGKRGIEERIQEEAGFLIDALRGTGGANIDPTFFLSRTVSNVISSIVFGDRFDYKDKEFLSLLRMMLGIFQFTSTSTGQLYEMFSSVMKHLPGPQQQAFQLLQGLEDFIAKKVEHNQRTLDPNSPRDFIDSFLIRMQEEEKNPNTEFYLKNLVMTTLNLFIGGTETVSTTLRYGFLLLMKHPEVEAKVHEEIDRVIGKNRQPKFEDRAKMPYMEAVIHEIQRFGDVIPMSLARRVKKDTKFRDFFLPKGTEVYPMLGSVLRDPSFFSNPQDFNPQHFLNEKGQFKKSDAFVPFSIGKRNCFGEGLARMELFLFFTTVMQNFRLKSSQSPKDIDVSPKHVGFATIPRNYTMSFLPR

Take `CCc1occc(=O)c1O`: the AC50 in experiment [1] was 3.97 µM (active).

For the compound `C=CC(=O)OCC(C)OCC(C)OCC(C)OC(=O)C=C` (centres undefined), the AC50 is 5.5 µM (active) in [2]; 5.29 µM (active) in [3]; 3.14 µM (active) in [4]; 2.88 µM (active) in experiment [5]; 21.6 µM (active) in experiment [6]. In addition, the compound was classed as inactive in [7] and in experiment [8].

With `CCCCOCCOCCOC(C)=O`, in experiment [8], the compound was called inactive.

As to `CC(C)CO`, in experiment [8], the call was inactive.

Take `CO[Si](CCCS)(OC)OC`: the AC50 in experiment [9] was 25 µM (active).

For the compound `Nc1ccc(C(=O)O)cc1`, the result in [2], in [3], in experiment [4], in experiment [5] and in [6] was inactive.

With `CC1(C)CC(O)CC(C)(C)N1[O]`, the result in experiment [2], in experiment [3], in [4], in experiment [5] and in experiment [6] was inactive.

For the compound `O=C1CCCCCCCCCCCN1`, the outcome in experiment [2], in experiment [3], in experiment [4], in [5] and in experiment [6] was inactive.

For the compound `C=C(C)OC(C)=O`, the compound was called inactive in experiment [8].

`CCOC(=O)/C=C\C(=O)OCC`: the concentration at half-maximal activity (AC50) is 20 µM (active) in [2] and 14.7 µM (active) in experiment [10]. Besides, the outcome in [3], in [4], in experiment [5], in experiment [6] and in experiment [9] was inactive.

For the compound `Cc1ccc([N+](=O)[O-])cc1N`, the AC50 is 5.91 µM (active) in experiment [2], 10 µM (active) in [11], 2.51 µM (active) in [12] and 4.92 µM (active) in experiment [14]. For the same compound, the result in experiment [3], in experiment [4], in [5], in experiment [6] and in experiment [13] was inactive.

Consider `c1ccc2sc(SSN3CCOCC3)nc2c1`, for which the outcome in experiment [2], in experiment [4] and in experiment [6] was inactive. The concentration at half-maximal activity (AC50) is 20 µM (active) in experiment [3], 8.5 µM (active) in [5], 0.01 µM (active) in [14] and 1.39 µM (active) in experiment [10].

Consider `CC(=O)OC(C)c1ccccc1` (centres undefined), for which the result in [8] was inactive.

For `CCCCCC1=CCCC1=O`, the outcome in experiment [2], in experiment [3], in [4], in experiment [5], in experiment [6] and in experiment [8] was inactive.

For the compound `COc1ccc(C(=O)c2ccccc2)c(O)c1`, the outcome in [2], in experiment [3], in [4], in experiment [5] and in [6] was inactive.

Consider `CC/C=C\CCOC(=O)c1ccccc1O`, for which the concentration at half-maximal activity (AC50) in [2] was 29.7 µM (active); in experiment [3], 33.3 µM (active); in experiment [5] it was 31.2 µM (active); in experiment [6], 30.7 µM (active). Also, the result in experiment [4] and in experiment [8] was inactive.

For the compound `Cc1c(O)cccc1O`, the outcome in experiment [2], in experiment [4], in experiment [6] and in [7] was inactive. Moreover, the AC50 in experiment [3] and in experiment [5] was 31 µM (active) in each case.

As to `O=C(O)c1ccc2c(c1)C(=O)OC2=O`, the compound was called inactive in experiment [15].

On to `Fc1ccc(Br)cc1`, for which the result in experiment [2], in experiment [3], in experiment [4], in [5], in experiment [6] and in experiment [9] was inactive. In addition, the compound was classed as inactive in [16]. The concentration at half-maximal activity (AC50) in experiment [10] was 13.7 µM (active).

`Nc1ncnc2nc[nH]c12`: the compound was called inactive in experiment [8].
